AC50 and outcome data for 17 molecules are collected here from PubChem BioAssay (EPA / NIEHS).

Molecules are shown by their SMILES. “And” between values parts separate entries of the source, which are not always exact repeats. Identical values can stand only once. Inconclusive results are not listed. Some structures have more than one record in an assay (separate samples or runs), and their calls can disagree. The source made the active and inactive calls. The calls were made as follows: active = hit-call score of the fitted dose curve at least 0.9, where 1 is the maximum; inconclusive = response in the unintended direction; inactive = score below 0.9.

What is called AC50 is the midpoint of the concentration-response curve, whichever way the signal moves.

Test [1] addresses sheep Cyclooxygenase-1 (Cox1), PTGS1 (gene 443551) (UniProt P05979). The experiment in a line: NVS_ENZ_oCOX1: NovaScreen (NVS) Enzymatic Assay for sheep Cyclooxygenase-1 (Cox1) (AID 2283239).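 Also: actives reduce cyclooxygenase activity so potencies are for inhibitors.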 In a few lines: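 COX1 from ovine seminal vesicles, activity read colorimetrically about 0.66 h after dosing. Primary screen in duplicate at 25 uM; actives retested in concentration series; loss of signal fitted versus DMSO.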

The target of test [2] is human Vascular Endothelial Growth Factor Receptor 2 (VEGFR2), KDR (gene 3791) (UniProt P35968). The experiment in a line: NVS_ENZ_hVEGFR2: NovaScreen (NVS) Enzymatic Assay for human Vascular Endothelial Growth Factor Receptor 2 (VEGFR2) (AID 2283230). The procedure, abridged:
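Cell-free recombinant VEGFR2 kinase, fluorescent substrate with electrophoretic mobility-shift separation; read 1 h after dosing. Screened at 25 uM in duplicate, hits to concentration-response up to 50 uM; loss-of-signal versus DMSO.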

The target in test [3] is sheep Cyclooxygenase-2 (Cox2), PTGS2 (gene 443460) (UniProt P79208). As to the kind of experiment: NVS_ENZ_oCOX2: NovaScreen (NVS) Enzymatic Assay for sheep Cyclooxygenase-2 (Cox2) (AID 2283231). In a few lines:
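Ovine placental enzyme, cell-free; chemical added, 0.66 h, absorbance (colorimetric). Screen 25 uM in duplicate; ≥threshold hits titrated, top 50 uM. Inhibition = signal loss vs DMSO.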

Test [4] has as its target guinea pig Opioid, Kappa 1 Receptor (OpiateK), OPRK1 (gene 100135587) (UniProt P41144). The experiment in a line: NVS_GPCR_gOpiateK: NovaScreen (NVS) G Protein-Coupled Receptor Assay for guinea pig Opioid, Kappa 1 Receptor (OpiateK) (AID 2283252).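 Also: radioligand displacement from kappa opioid receptor in guinea pig cerebellar membranes; active means reduced radioligand binding relative to DMSO.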 In a few lines: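 Radioligand competition binding using guinea pig cerebellum membrane fraction; 2 h exposure; filter radiodetection. Single concentration 25 uM (duplicate), follow-up concentration-response for actives.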

Test [5] addresses human Adenosine A1 Receptor (AdoRA1), ADORA1 (gene 134) (UniProt P30542). As to the kind of experiment: NVS_GPCR_hAdoRA1: NovaScreen (NVS) G Protein-Coupled Receptor Assay for human Adenosine A1 Receptor (AdoRA1) (AID 2283254). The procedure, abridged: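 Hum. cortical membranes + radioligand, cmpd 1 h; filtration, scintillation count. Readout = decrease vs DMSO. Primary 25 uM dup; hits → conc. series.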

Test [6] deals with human Serotonin, 5-Hydroxytryptamine Receptor 7 (5HT7), HTR7 (gene 3363) (UniProt P34969). As to the kind of experiment: NVS_GPCR_h5HT7: NovaScreen (NVS) G Protein-Coupled Receptor Assay for human Serotonin, 5-Hydroxytryptamine Receptor 7 (5HT7) (AID 2283255).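 Also: hits reduce specific radioligand binding relative to DMSO.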 In a few lines:
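Filter-bound radioactivity counted after 1 h, with loss of specific radioligand binding fitted against DMSO. Membrane protein came from CHO cells expressing human 5HT7. Chemicals were tested first at 25 uM in duplicate, then in concentration series if active.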

Test [7] concerns the target rat Catechol-O-Methyl Transferase (COMT), Comt (gene 24267) (UniProt P22734). The experiment in a line: NVS_ENZ_rCOMT: NovaScreen (NVS) Enzymatic Assay for rat Catechol-O-Methyl Transferase (COMT) (AID 2283235). The procedure, abridged: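 Rat dorsal striatum extract served as COMT source; product quantified by HPLC/spectrophotometry, read at 0 h after dosing. Primary single-concentration screen at 25 uM, followed by concentration series to a 50 uM maximum.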

Test [8] addresses human Serotonin, 5-Hydroxytryptamine Receptor 2A (5HT2A), HTR2A (gene 3356) (UniProt P28223). The experiment in a line: NVS_GPCR_h5HT2A: NovaScreen (NVS) G Protein-Coupled Receptor Assay for human Serotonin, 5-Hydroxytryptamine Receptor 2A (5HT2A) (AID 2283249). In a few lines: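 Radioligand displacement on human cortex tissue extract, counted by filtration and scintillation 1.5 h post-dosing. Initial single-concentration screen at 25 uM in duplicate, concentration series in follow-up; DMSO as baseline.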

Test [9] addresses rat Constitutive Nitric Oxide Synthase (CNOS), Nos1 (gene 24598) (UniProt P29476). The experiment in a line: NVS_ENZ_rCNOS: NovaScreen (NVS) Enzymatic Assay for rat Constitutive Nitric Oxide Synthase (CNOS) (AID 2283236). In a few lines:
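Single 25 uM duplicate screen, then concentration series to 50 uM for chemicals meeting threshold. Rat brain membrane-derived CNOS activity detected radiometrically by filtration and scintillation counting, 1 h after compound addition; DMSO as baseline.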

For test [10], the target named is human Adenosine A2a Receptor (AdoRA2a), ADORA2A (gene 135) (UniProt P29274). As to the kind of experiment: NVS_GPCR_hAdoRA2a: NovaScreen (NVS) G Protein-Coupled Receptor Assay for human Adenosine A2a Receptor (AdoRA2a) (AID 2283256). In a few lines:
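HEK293-derived receptor preparation, radioligand displacement, 1.5 h, filtration + scintillation read. Loss of bound signal scored vs DMSO. Single-point 25 uM in duplicate first, then concentration-response for actives.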

Test [11] addresses Adenosine receptor A1 (Bos taurus) (UniProt P28190). The experiment in a line: NVS_GPCR_bAdoR_NonSelective: NovaScreen (NVS) G Protein-Coupled Receptor Assay for bovine Adenosine Receptor (AdoR), Non-selective Binding (AID 2283244). The procedure, abridged:
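Cell-free binding with membranes from bovine striatum: radioligand displaced by test chemical, read after 1 h by filtration and scintillation. Single-point 25 uM duplicate primary, 50 uM top concentration in follow-up curves, DMSO baseline.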

The target in test [12] is human Serotonin, 5-Hydroxytryptamine Receptor 6 (5HT6), HTR6 (gene 3362) (UniProt P50406). As to the kind of experiment: NVS_GPCR_h5HT6: NovaScreen (NVS) G Protein-Coupled Receptor Assay for human Serotonin, 5-Hydroxytryptamine Receptor 6 (5HT6) (AID 2283253). The procedure, abridged: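 Filter scintillation counting of radioligand displacement from HEK293-expressed 5HT6, 1 hour post-dose, with loss of signal relative to DMSO. Single 25 uM duplicates first, with concentration series for confirmation.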

The target of test [13] is human Adrenergic, Alpha 2A Receptor (Adra2A), ADRA2A (gene 150) (UniProt P08913). As to the kind of experiment: NVS_GPCR_hAdra2A: NovaScreen (NVS) G Protein-Coupled Receptor Assay for human Adrenergic, Alpha 2A Receptor (Adra2A) (AID 2283257). In a few lines:
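Displacement of a specific radioligand from HT29 membrane protein was counted by filter scintillation after 1 h. Compounds were screened in duplicate at 25 uM, and actives were retested in concentration series. Fitting was positive-direction against DMSO.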

The target of test [14] is guinea pig Leukotriene D4 Receptor (LTD4), CYSLTR1 (gene 100135514) (UniProt Q2NNR5). As to the kind of experiment: NVS_GPCR_gLTD4: NovaScreen (NVS) G Protein-Coupled Receptor Assay for guinea pig Leukotriene D4 Receptor (LTD4) (AID 2283248). The procedure, abridged: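 Guinea pig lung membrane preparation; bound radioligand measured by filter scintillation after 1 h, loss of signal versus DMSO marking displacement. Compounds tested at 25 uM in duplicate, hits retested to max 50 uM.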

The target of test [15] is human Serotonin, 5-Hydroxytryptamine Receptor 5A (5HT5A), HTR5A (gene 3361) (UniProt P47898). As to the kind of experiment: NVS_GPCR_h5HT5A: NovaScreen (NVS) G Protein-Coupled Receptor Assay for human Serotonin, 5-Hydroxytryptamine Receptor 5A (5HT5A) (AID 2283251). In a few lines:
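Membranes from HEK293 cells, radioligand binding read by filtration and scintillation after 1 h. Single-concentration duplicate testing at 25 uM, then concentration-response for actives; positive-direction fitting relative to DMSO.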

For test [16], the system named is guinea pig Muscarinic, Peripheral (Mperiperal) Receptor, Non-selective Binding, gene 100379235. The experiment in a line: NVS_GPCR_gMPeripheral_NonSelective: NovaScreen (NVS) G Protein-Coupled Receptor Assay for guinea pig Muscarinic, Peripheral (Mperiperal) Receptor, Non-selective Binding (AID 2283250). The procedure, abridged: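 Screened in duplicate at 25 uM, hits retested in concentration series to 50 uM max, using bladder membrane radioligand displacement from guinea pig. Filtration and scintillation counting 1 h post-dose, fitted relative to DMSO.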

In test [17] the test system is bovine Histamine 1 Receptor (H1), gene 281231. The experiment in a line: NVS_GPCR_bH1: NovaScreen (NVS) G Protein-Coupled Receptor Assay for bovine Histamine 1 Receptor (H1) (AID 2283246). The procedure, abridged: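 Hits from a 25 uM duplicate primary screen were retested in concentration series (top 50 uM); binding measured as scintillation-counted displacement of radioligand from bovine cerebellar membranes after 1 h, normalised to DMSO.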

human Adenosine A1 Receptor (AdoRA1), ADORA1 (gene 134), sequence (P30542 whole entry, looked up): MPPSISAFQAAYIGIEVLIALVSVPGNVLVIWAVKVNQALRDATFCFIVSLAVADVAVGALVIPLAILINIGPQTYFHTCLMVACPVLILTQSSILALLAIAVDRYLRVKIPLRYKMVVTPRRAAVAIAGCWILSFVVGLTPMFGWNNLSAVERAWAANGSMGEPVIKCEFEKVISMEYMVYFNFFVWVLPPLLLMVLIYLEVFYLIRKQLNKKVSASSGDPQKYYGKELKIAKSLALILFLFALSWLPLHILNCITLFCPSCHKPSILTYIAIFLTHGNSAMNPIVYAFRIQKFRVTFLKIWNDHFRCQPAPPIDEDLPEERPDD
guinea pig Opioid, Kappa 1 Receptor (OpiateK), OPRK1 (gene 100135587), sequence (P41144 whole entry, looked up): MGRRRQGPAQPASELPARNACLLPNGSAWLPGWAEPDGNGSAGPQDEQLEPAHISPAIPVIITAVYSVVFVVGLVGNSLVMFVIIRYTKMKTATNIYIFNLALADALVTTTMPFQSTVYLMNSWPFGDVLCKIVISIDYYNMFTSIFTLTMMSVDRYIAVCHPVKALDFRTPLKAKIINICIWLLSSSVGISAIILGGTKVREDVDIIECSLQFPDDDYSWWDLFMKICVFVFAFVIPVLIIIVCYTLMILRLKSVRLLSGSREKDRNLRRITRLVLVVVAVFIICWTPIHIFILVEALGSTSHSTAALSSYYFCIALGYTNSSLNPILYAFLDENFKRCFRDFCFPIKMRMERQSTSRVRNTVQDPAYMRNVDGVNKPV
sheep Cyclooxygenase-1 (Cox1), PTGS1 (gene 443551), sequence (P05979 whole entry, looked up): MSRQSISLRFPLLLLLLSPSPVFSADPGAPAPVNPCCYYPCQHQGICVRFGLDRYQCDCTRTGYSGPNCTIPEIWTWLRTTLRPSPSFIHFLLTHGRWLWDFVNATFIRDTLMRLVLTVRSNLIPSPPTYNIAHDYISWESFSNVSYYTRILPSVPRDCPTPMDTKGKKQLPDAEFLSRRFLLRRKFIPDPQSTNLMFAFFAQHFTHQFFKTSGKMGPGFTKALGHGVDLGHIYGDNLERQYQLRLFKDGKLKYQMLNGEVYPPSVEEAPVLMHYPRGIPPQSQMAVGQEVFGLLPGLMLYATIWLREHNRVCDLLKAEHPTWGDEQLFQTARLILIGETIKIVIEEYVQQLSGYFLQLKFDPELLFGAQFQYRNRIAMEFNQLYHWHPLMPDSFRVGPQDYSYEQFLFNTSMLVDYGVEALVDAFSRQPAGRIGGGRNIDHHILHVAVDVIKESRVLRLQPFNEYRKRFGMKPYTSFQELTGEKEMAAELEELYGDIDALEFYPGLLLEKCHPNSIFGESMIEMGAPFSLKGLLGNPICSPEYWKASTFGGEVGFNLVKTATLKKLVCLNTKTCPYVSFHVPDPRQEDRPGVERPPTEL
human Vascular Endothelial Growth Factor Receptor 2 (VEGFR2), KDR (gene 3791), sequence (P35968 whole entry, looked up): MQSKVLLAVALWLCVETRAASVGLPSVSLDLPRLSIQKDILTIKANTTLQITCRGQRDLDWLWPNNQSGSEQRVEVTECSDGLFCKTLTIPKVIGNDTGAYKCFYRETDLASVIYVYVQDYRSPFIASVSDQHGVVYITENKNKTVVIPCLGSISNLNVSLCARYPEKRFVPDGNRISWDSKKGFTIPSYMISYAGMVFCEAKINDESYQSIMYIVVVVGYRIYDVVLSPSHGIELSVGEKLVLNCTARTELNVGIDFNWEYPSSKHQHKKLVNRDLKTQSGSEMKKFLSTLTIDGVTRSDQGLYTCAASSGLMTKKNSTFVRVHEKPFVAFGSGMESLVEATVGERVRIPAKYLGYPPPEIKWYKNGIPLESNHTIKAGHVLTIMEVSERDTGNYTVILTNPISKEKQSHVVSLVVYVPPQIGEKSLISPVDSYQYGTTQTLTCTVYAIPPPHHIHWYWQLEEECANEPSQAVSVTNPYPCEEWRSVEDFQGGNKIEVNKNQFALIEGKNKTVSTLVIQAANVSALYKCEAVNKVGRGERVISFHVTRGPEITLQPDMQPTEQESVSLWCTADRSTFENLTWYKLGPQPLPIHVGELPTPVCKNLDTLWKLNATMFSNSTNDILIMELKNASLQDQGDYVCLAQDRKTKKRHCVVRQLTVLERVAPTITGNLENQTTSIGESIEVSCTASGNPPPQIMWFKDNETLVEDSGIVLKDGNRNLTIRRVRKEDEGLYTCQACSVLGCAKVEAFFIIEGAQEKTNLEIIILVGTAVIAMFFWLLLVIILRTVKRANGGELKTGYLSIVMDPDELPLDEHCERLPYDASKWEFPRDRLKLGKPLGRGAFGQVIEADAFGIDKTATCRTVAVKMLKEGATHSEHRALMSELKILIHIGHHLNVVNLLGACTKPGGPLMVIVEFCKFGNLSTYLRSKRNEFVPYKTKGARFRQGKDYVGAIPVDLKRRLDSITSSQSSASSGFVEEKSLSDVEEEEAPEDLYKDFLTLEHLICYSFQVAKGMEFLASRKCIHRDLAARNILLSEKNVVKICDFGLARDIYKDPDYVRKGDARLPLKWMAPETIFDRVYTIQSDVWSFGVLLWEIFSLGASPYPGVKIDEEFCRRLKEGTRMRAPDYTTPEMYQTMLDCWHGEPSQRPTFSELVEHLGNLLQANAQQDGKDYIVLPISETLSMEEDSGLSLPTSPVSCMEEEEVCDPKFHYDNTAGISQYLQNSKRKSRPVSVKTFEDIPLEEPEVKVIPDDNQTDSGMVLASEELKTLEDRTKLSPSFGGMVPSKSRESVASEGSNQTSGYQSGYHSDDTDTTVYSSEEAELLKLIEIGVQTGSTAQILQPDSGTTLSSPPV
rat Constitutive Nitric Oxide Synthase (CNOS), Nos1 (gene 24598), sequence (P29476 whole entry, looked up): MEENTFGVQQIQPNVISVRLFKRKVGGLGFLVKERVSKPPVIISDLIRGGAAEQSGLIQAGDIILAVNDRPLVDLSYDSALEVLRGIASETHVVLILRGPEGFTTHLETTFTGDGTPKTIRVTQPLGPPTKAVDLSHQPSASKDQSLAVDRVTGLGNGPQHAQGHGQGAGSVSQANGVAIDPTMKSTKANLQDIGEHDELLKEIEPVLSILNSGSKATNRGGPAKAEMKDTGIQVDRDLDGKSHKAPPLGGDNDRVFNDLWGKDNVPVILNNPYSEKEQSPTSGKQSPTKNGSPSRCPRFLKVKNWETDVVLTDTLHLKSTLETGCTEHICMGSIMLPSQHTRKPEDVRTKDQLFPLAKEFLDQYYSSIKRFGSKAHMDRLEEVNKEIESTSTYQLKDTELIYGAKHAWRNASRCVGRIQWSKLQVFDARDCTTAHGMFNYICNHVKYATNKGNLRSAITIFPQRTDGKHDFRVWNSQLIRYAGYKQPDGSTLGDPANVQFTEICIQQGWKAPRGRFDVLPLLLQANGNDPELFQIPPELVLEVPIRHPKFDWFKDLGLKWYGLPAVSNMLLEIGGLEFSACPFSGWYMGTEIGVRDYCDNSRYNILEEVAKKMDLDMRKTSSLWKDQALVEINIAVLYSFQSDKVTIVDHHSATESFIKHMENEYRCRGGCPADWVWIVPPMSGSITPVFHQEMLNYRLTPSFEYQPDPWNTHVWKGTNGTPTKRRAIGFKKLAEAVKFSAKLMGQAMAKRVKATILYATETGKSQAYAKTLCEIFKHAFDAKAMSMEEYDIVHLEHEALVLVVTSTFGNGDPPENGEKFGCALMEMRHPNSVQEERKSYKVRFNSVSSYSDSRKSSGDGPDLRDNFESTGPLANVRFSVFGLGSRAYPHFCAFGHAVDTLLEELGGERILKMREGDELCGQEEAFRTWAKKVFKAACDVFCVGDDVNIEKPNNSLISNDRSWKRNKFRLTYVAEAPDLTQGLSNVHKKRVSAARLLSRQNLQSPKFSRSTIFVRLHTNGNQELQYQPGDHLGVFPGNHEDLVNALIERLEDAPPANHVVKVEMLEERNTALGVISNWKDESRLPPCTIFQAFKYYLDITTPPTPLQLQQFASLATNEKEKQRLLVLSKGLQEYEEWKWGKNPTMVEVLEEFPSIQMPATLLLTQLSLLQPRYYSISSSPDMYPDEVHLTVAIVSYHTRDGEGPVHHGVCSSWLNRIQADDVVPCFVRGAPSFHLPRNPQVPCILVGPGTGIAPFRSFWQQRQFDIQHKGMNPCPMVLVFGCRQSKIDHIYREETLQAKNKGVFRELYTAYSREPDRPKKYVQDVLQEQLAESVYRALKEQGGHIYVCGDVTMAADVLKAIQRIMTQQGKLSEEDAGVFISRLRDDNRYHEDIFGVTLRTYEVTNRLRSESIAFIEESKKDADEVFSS
human Serotonin, 5-Hydroxytryptamine Receptor 7 (5HT7), HTR7 (gene 3363), sequence (P34969 whole entry, looked up): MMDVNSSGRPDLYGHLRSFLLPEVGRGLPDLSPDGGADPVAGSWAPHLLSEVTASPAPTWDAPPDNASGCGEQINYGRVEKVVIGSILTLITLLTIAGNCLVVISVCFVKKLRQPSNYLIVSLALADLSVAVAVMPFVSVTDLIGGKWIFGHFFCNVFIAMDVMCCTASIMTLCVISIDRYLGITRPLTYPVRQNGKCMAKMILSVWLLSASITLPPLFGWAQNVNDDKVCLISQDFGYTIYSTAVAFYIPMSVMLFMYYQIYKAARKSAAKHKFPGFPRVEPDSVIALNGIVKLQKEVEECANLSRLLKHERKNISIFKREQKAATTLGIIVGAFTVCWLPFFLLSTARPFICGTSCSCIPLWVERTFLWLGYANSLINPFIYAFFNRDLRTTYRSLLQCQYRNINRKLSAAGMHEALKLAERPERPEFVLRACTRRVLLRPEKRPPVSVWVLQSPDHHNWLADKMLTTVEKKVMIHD
human Adenosine A2a Receptor (AdoRA2a), ADORA2A (gene 135), sequence (P29274 whole entry, looked up): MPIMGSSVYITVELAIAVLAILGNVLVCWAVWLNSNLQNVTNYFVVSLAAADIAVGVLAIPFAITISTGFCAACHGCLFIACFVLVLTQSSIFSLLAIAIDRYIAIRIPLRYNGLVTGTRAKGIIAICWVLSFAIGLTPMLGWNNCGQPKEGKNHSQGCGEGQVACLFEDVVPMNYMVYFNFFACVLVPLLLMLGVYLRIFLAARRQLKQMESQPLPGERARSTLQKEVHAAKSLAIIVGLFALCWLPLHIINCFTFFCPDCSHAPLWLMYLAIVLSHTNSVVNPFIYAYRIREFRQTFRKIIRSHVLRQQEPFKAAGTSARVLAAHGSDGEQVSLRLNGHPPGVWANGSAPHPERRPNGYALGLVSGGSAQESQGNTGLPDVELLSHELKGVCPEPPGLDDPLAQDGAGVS

With `CC(=O)[C@H]1CC[C@H]2[C@@H]3CCC4=CC(=O)CC[C@]4(C)[C@H]3CC[C@]12C`, in test [1], the AC50 was 17.7 µM (active).
With `CC(C)(c1ccc(O)cc1)c1ccc(O)cc1`, the result in test [2], in test [3], in test [1], in test [4] and in test [6] was inactive. Besides, the AC50 in test [5] is 11.9 µM (active) and 1.83 µM (active).
For the molecule `CCCCCCC(C)OC(=O)COc1nc(F)c(Cl)c(N)c1Cl` (configuration not stated), the result in test [6] was inactive.
For `S=C(S)NCCNC(=S)S.[Mn+2].[S-]C([S-])=NCCN=C([S-])[S-].[Zn+2]`, the concentration at half-maximal activity (AC50) is 4.23 µM (active) and 3.35 µM (active) in test [2]; 12.5 µM (active) in test [3]; 21.1 µM (active) in test [7]; 2.48 µM (active) and 5.86 µM (active) and 2.62 µM (active) in [6]. Moreover, the result in [1], in [8] and in test [6] was inactive.
Consider `CCCCC(CC)COC(=O)c1ccccc1C(=O)O` (configuration not stated), for which the molecule was classed as inactive in test [9] and in test [5].
As for `CCCCOC(=O)[C@@H](C)Oc1ccc(Oc2ccc(C(F)(F)F)cn2)cc1`, the call in [6] was inactive.
In the case of `CCOC(=O)C(C)Oc1ccc(Oc2nc3ccc(Cl)cc3o2)cc1` (configuration not stated), the result in test [9] was inactive.
Consider `Cc1nn(C)c(Oc2ccccc2)c1C=NOCc1ccc(C(=O)OC(C)(C)C)cc1`, for which the AC50 in [6] was 6.64 µM (active).
Turning to `CCCCCOC(=O)COc1cc(N2C(=O)C3=C(CCCC3)C2=O)c(F)cc1Cl`, the molecule was classed as inactive in test [5].
As for `CCCOC(=O)c1ccc(C(=O)OCCC)nc1`, the AC50 in [10] is 15.2 µM (active).
On to `O=C(O)C1(C(=O)Nc2ccc(Cl)cc2Cl)CC1`, for which the outcome in [2] was inactive.
`N[C@@H](Cc1cc(I)c(Oc2ccc(O)c(I)c2)c(I)c1)C(=O)O`: the AC50 is 6.72 µM (active) in test [2], 3.2 µM (active) in [11], 6.06 µM (active) in test [12] and 554 nM (active) in test [5].
`CCOC(=O)[C@H](C)Oc1ccc(Oc2nc3ccc(Cl)cc3o2)cc1`: the AC50 in [9] was 9.56 µM (active).
For `COC(=O)CSc1cc(N=c2sc(=O)n3n2CCCC3)c(F)cc1Cl`, in test [13], the call was inactive.
As to `CCNc1nc(N)nc(Cl)n1`, the call in [11], in test [14] and in test [15] was inactive. The AC50 in [5] was 207 nM (active); in test [10] it was 9.05 µM (active).
As for `CCCOC(=O)NCCCN(C)C`, the outcome in test [16] was inactive.
With `CC(=O)S[C@@H]1CC2=CC(=O)CC[C@]2(C)[C@H]2CC[C@@]3(C)[C@@H](CC[C@@]34CCC(=O)O4)[C@H]12`, the molecule was called inactive in [17]. For the same molecule, the AC50 in [4] is 13.2 µM (active).
